Laboratory results from PubChem BioAssay AID720541 (National Center for Advancing Translational Sciences (NCATS), 2013).
The whole screen tested about 1,300 compounds, of which about 420 (32%) were called active. Roughly 32% stayed inconclusive and do not appear here. The call rests on the fitted dose curve; in most records, active means well fitted inhibition curve with a large enough effect; inconclusive means small, poorly fitted or top-dose-only effect; inactive means no such curve, though single readings can be large or run the other way. The list shows a part of the results.

Biological target: C-terminal-binding protein 1 (Homo sapiens) (UniProt Q13363)
Experiment: qHTS for Inhibitors of the Phosphatase Activity of Eya2: Carboxyl-terminal binding protein (CtBP) Counterscreen for Cherry-picked Compounds; further: nearly all actives have a fitted effect of over 65% in size
Details: purified protein-protein binding, AlphaScreen, 3 h; series mostly up to 46.1 µM; activity change, negative = inhibition: at the top concentration
From the text: The Eya protein family is an essential co-activator of the Six1 transcription factor. Six1 is a developmental gene that is abnormally re-expressed in a large percentage of breast cancers. This over-expression plays a causal role in the initiation and metastatic development of breast cancers. The Eya family of protein is also found to contain a unique HAD phosphatase domain with protein tyrosine phosphatase activity which can potentially play a role in Six1-mediated breast tumorigenesis. Recently, Eya2 is found to dephosphorylate the histone variant H2AX and direct cells towards DNA repair instead of apoptosis in the event of DNA damage.
A 1536 well format, fluorescence based qHTS assay was developed and used to target the phosphatase activity of Eya2 (AID 488837). In addition, a CtBP counterscreen was developed using the AlphaScreen technology to evaluate compound selectivity to target […]. The data herein reports the activity of the cherry-picked compounds against the CtBP AlphaScreen. Compounds that are active or have > 100 fold selectivity vs. the Eya2 activity were excluded for further characterization. Inactivity is the desired outcome for the CtBP counterscreen.
NIH Chemical Genomics Center [NCGC]
NIH Molecular Libraries Probe Centers Network [MLPCN]
Assay Submitter (PI): Rui Zhao, University of Colorado Denver
Four microliters of reagent (25 nM GST-E1A, 25 nM CtBP-6x HIS) was dispensed in a 1536 well Greiner plates. Twenty-three nanoliter of test compounds (final concentration of 2.5 nM - 46 uM) and positive control E1A peptide inhibitor (final concentration of 0.14 nM - 4.6 uM) were added to the plates using the Kalypsys pintool equipped with a 1536 pin head. The plates was then incubated at room temperature for 2 hours followed by addition of 1 uL Alpha bead donor / acceptor mix (20 ug/mL final concentration). The assay plates were incubated for additional 1 hour at room temperature and protected from light. The AlphaScreen signal was obtained using the PerkinElmer EnVision plate reader using the 680 nm excitation and 520 - 620 nm emission filters. The data was normalized to the E1A peptide inhibitor for maximum inhibition and DMSO treated wells as negative control.
On the % scale 0 is the no-effect control and ±100 the full control effect; potency means the concentration at half of the fitted maximal effect.

SMILES | Potency | activity change, negative = inhibition
Cc1ccc(NC(=O)/C=C/c2ccc3c(c2)OCO3)cc1S(=O)(=O)N1CCOCC1 | 6.75 µM (active) | –
CN(C)c1ccc(N=c2sc3ccccc3n2C)cc1 | 7.57 µM (active) | –
O=C(COC(=O)c1cc(-c2cccnc2)nc2ccccc12)Nc1ccc(F)cc1F | – | -12.7% (inactive)
CCc1cc2c(=O)[nH]c(-c3ccccn3)nc2s1 | 1.9 µM (active) | –
O=C(c1ccc2c(=O)n3c(nc2c1)CCCCC3)N1CCN(c2cccc(Cl)c2)CC1 | 16.9 µM (active) | –
Cc1cccn2c(=O)c3cc(S(=O)(=O)c4ccc(F)cc4)c(=N)n(Cc4ccco4)c3nc12 | – | 2.11% (inactive)
Cc1cccc(N2CCN(C(=O)C3COc4ccccc4O3)CC2)c1C (centres undefined) | – | 1.89% (inactive)
O=c1cc2ncc(-n3cc([N+](=O)[O-])cn3)cn2[nH]1 | – | -1.64% (inactive)
Cc1cccc(C)c1Nc1c(-c2ccccn2)nc2ccccn12 | 7.57 µM (active) | –
COC(=O)C(Sc1ccc(Cl)cc1)C1SC(=S)N(Cc2ccccc2)C1=O (centres undefined) | – | -28.7% (inactive)
COc1ccc(/C=C2\CCc3ccccc3C2=O)cc1CN1CCOCC1 | 13.5 µM (active) | –
COc1cccc(OC)c1C(=O)OCC(=O)NCC1CCCCC1 | – | 4.69% (inactive)
Cc1c(CC(=O)NCC(=O)O)c(=O)oc2cc3occ(-c4ccccc4)c3cc12 | 13.5 µM (active) | –
COc1ccc(N(CC(=O)Nc2nc3ccc(C)cc3s2)S(=O)(=O)c2c(C)nn(C)c2C)cc1 | – | -8.97% (inactive)
Cc1c(NC(=O)c2ccco2)cccc1C(=O)NN1C(=O)c2ccccc2C1=O | – | -9.57% (inactive)
CCN(CC)C(=O)c1ccc(O)c(OC)c1 | – | 10% (inactive)
COc1cc(OC)c(OC)cc1/C=C1\C=Cc2ccccc21 | 12 µM (active) | –
Cc1ccc(NC(=O)CSc2cccc3cccnc23)c(C)c1 | 9.53 µM (active) | –
O=C(O)c1ccc(CSc2nc3ccccc3c(=O)n2-c2ccccc2)cc1 | – | 3.87% (inactive)
CN(C)c1ccc(C(=C2C=CC(=[N+](C)C)C=C2)c2c(O)c(S(=O)(=O)[O-])cc3cc(S(=O)(=O)O)ccc23)cc1 | 9.53 µM (active) | –
CNc1ccc(/C=C2\C=Cc3ccccc32)cc1OC | 8.49 µM (active) | –
CC(=O)N1CCCc2cc(S(=O)(=O)N3CCCC(C(=O)N4CCN(c5cc(C)ccc5C)CC4)C3)ccc21 (centres undefined) | – | -19.2% (inactive)
Oc1c(C(Nc2nc3ccccc3s2)c2ccco2)ccc2cccnc12 (centres undefined) | 6.75 µM (active) | –
CCc1ccc2[nH]c3nc(SCC(=O)NCC4CCCO4)nnc3c2c1 (centres undefined) | 4.78 µM (active) | –

SMILES | Potency | activity change, negative = inhibition
CSCc1cc(N(C)c2ccccc2)nc(-c2ccccn2)n1 | 13.5 µM (active) | –
COc1ccccc1NC(=O)CCCCCN1C(=O)c2cccc3cccc(c23)C1=O | – | -5.32% (inactive)
CCN1CCN(c2nn3c(=O)c4ccccc4nc3c3ccccc23)CC1 | 9.53 µM (active) | –
O=C(NCCCO)c1ccc2nc(-c3ccco3)c(-c3ccco3)nc2c1 | 5.36 µM (active) | –
Cc1ccccc1Nc1c(-c2ccccn2)nc2ccccn12 | 2.69 µM (active) | –
COc1ccc(C(=O)N2CCOCC2)cc1S(=O)(=O)N1CCCc2ccccc21 | – | -3.75% (inactive)
COCc1cc(O)c(O)c(O)c1-c1c(COC)cc(O)c(O)c1O | – | 37.1% (inactive)
O=c1c(CO)cc(CO)cc(CO)c1O | 9.53 µM (active) | –
O=C(COC(=O)c1cc(S(=O)(=O)N2CCOCC2)ccc1O)Nc1ccc2c(c1)OCO2 | – | -29.9% (inactive)
COc1cc(OC)c(NC(=O)CN(C)S(=O)(=O)c2ccc(-c3ccc(=O)[nH]n3)s2)cc1Cl | 6.01 µM (active) | –
O=C(CCS(=O)(=O)c1ccc(F)cc1)Nc1nc(-c2ccccn2)cs1 | 8.49 µM (active) | –
O=C(C1=C[C@H](c2ccccc2)C[C@H](OCc2ccc(CO)cc2)O1)N1CCN(Cc2ccccc2)CC1 | – | -14% (inactive)
COCCN(Cc1cc2cc3c(cc2nc1Cl)OCO3)C(=O)Nc1ccc(OC)cc1 | – | 13.9% (inactive)
CC1=C(/C=C/C(C)=C/C=C/C(C)=C/C(=O)Nc2ccc(O)cc2)C(C)(C)CCC1 | – | -22% (inactive)
COc1ccc(N2CCN(C(=O)c3cc(-c4cc(OC)ccc4OC)nc4ccccc34)CC2)cc1 | 13.5 µM (active) | –
COc1ccc(-c2noc(N3CCC(C(=O)Nc4cc(OC)ccc4OC)CC3)n2)cc1 | – | -27.5% (inactive)
O=C(Oc1ccc(Cl)c2cccnc12)C12CC3CC(CC(C3)C1)C2 | – | 19.6% (inactive)
O=C(CSc1nnc2c3ccccc3c3ccccc3c2n1)Nc1ccccc1F | 12 µM (active) | –
CN(C)c1ccc(/C=C2\c3ccccc3-c3ccc(N(C)C)cc32)cc1 | 5.36 µM (active) | –
COc1ccc(C2c3[nH]c4ccccc4c3C[C@H]3C(=O)N(C4CCN(Cc5ccccc5)CC4)CC(=O)N23)cc1OC (some centres undefined) | – | -26.4% (inactive)
Cc1ccc(NC(=O)CN2C(=O)S/C(=C\c3cc(Cl)c(OCC(=O)O)c(Cl)c3)C2=O)cc1 | 15.1 µM (active) | –
Cc1cc(C(=O)c2ccccc2)cc(C)c1O | – | -57.8% (inactive)
CCN(CC)c1ccc(/C=C/c2c(C)cnc3ccc(C)cc23)cc1 | 8.49 µM (active) | –
S=C(NCCCc1cnc[nH]1)NCCCN(Cc1ccc(Cl)cc1)c1ccc(-c2ccccc2)cn1 | 15.1 µM (active) | –

SMILES | Potency | activity change, negative = inhibition
O=C(c1cccs1)N1CCC(c2nc3c(nnn3Cc3cccc(Cl)c3)c(=O)[nH]2)CC1 | 12 µM (active) | –
COC(=O)c1cc2c(ccc3ccccc32)oc1=O | 12 µM (active) | –
COc1ccc(CN(CCN(C)C)c2ccccn2)cc1 | – | 5.67% (inactive)
Cc1csc(NC(=O)c2cc(=O)[nH]c3ccccc23)n1 | 19 µM (active) | –
Cc1cccc(S(=O)(=O)C(C#N)c2nc3ccccc3nc2N2CCOCC2)c1 (centres undefined) | – | -9.38% (inactive)
COc1cccc(C(=O)Nc2cccc(-c3ccc4nncn4n3)c2)c1OC | 13.5 µM (active) | –
N#Cc1c2nc3ccccc3nc2n2cc(NC(=O)c3ccc(F)cc3)ccc12 | 3.79 µM (active) | –
O=S(=O)(Nc1nnc(-c2ccccc2)s1)c1ccc(Cl)cc1 | 16.9 µM (active) | –
CCOC(=O)N1CCN(S(=O)(=O)c2ccc(C(=O)NNc3nc4c(C)cc(C)cc4s3)cc2)CC1 | – | -22.9% (inactive)
CC(C)n1ncc2c(C(=O)N3CCN(Cc4ccc(Br)s4)CC3)cc(C3CC3)nc21 | – | -21.5% (inactive)
CCN(CC)c1ccc(NC(=O)c2ccc3c(c2)c(C)c(C)n3C)cc1 | 10.7 µM (active) | –
O=C(Nc1cc([N+](=O)[O-])ccc1O)c1cccc(C(=O)Nc2cc([N+](=O)[O-])ccc2O)c1 | 6.01 µM (active) | –
Clc1ccc(-n2nnnc2-c2cnc3ccccc3c2-c2ccccc2)cc1 | – | -9.82% (inactive)
O=C(/C=C/c1ccc(O)c(O)c1)OC(Cc1ccc(O)c(O)c1)C(=O)O (centres undefined) | – | -4.19% (inactive)
CC1Cc2ccccc2N1NC(=O)c1ccc(Cl)c(S(N)(=O)=O)c1 (centres undefined) | – | 3.62% (inactive)
CC1(C)CC(=O)C=C(c2ccc(COC(=O)c3cc(F)cc(F)c3)cc2)C1=O | – | -21.6% (inactive)
COc1ccc(Cc2nc3c4c(ncn3n2)Oc2ccc3ccccc3c2C4c2ccc(OC)c(OC)c2)cc1 (centres undefined) | – | -11.2% (inactive)
CCCCn1nc(C(=O)Nc2ccc3c(c2)OCO3)c2ccccc2c1=O | 15.1 µM (active) | –
O=c1nc2c(O)cccn2c2c1c(=O)[nH]c1ccccc12 | 3.79 µM (active) | –
Cc1nc(COC(=O)c2c(C)nn(-c3ccccc3)c2C)cs1 | – | 5.54% (inactive)
COc1ccc(CCn2c(=N)c(C(=O)NCC3CCCO3)cc3c(=O)n4ccccc4nc32)cc1 (centres undefined) | 12 µM (active) | –
CC(C)c1ccc2oc(-c3ccc(NC(=O)c4ncn[nH]4)cc3)nc2c1 | 12 µM (active) | –
O=c1c2ccccc2c(C=Nc2cccc(S(=O)(=O)NC3=NCCCCC3)c2)c(O)n1Cc1ccccc1 | – | -6.05% (inactive)
O=C(O)c1cccc(N2C(=O)c3cccc(Oc4ccc(Cl)cc4)c3C2=O)c1 | – | 8% (inactive)

SMILES | Potency | activity change, negative = inhibition
C=CCn1cccc(C(=O)Nc2ccc(N(C)C)cc2)c1=O | – | -23.2% (inactive)
CC(=O)Nc1ccc(NC(=O)COc2ncnc3ccccc23)cc1 | – | 23% (inactive)
CCCCC(=O)NC(c1ccco1)c1cc(Cl)c2cccnc2c1O (centres undefined) | 4.78 µM (active) | –
CNc1cccc2c1C(=O)c1ccccc1C2=O | 2.39 µM (active) | –
COc1cc(C2C(C#N)=C(N)Oc3n[nH]c(C)c32)ccc1OC(=O)c1ccccc1 (centres undefined) | 8.49 µM (active) | –
CCCOc1ccc(C2C3=C(Nc4nc(N)[nH]c(=O)c42)c2ccccc2C3=O)cc1 (centres undefined) | 3.79 µM (active) | –
COc1ccc(N2CCN(C(c3cccs3)C(C)NC(=O)c3ccc4c(c3)OCO4)CC2)cc1 (centres undefined) | – | 56% (inactive)
CCOc1ccc2c(c1)C(c1ccc(C)cc1)=NNC(c1ccc(OC)cc1)=N2 | – | -25.4% (inactive)
COc1ccc(N=C2SC(C(=O)N3CCN(c4ccc([N+](=O)[O-])cc4)CC3)CC(=O)N2C)cc1 (centres undefined) | – | -8.15% (inactive)
Cc1ccc(S(=O)(=O)Nc2c(C)n(C)n(-c3ccccc3)c2=O)cc1C(=O)OC(C)C(=O)N(C)c1ccccc1 (centres undefined) | – | -10.9% (inactive)
CC12CC3(C)CC(C)(C1)CC(C(=O)NC(=S)N1CCOCC1)(C2)C3 | – | -7.12% (inactive)
Cc1[nH]c2ccc(C(=O)OC(C)C(=O)N(C)c3ccccc3)cc2c1C (centres undefined) | – | -24.1% (inactive)
CC1CCC2C(=O)N(c3ccc(C(=O)Oc4cccc5cccnc45)cc3)C(=O)C2C1 (centres undefined) | 6.01 µM (active) | –
CSc1nnc2c(n1)OC(C)=Nc1ccccc1-2 | 12 µM (active) | –
COc1ccc(N)cc1-n1c(C)ccc1C | – | -6.45% (inactive)
COc1cc(NC(=O)c2cccs2)c(OC)cc1NC(=O)Cc1ccccc1 | 7.57 µM (active) | –
CCCCC(=O)NC(c1cccc([N+](=O)[O-])c1)c1ccc2cccnc2c1O (centres undefined) | – | -69.6% (inactive)
COc1ccccc1NC(=O)c1ccc(NC(=O)Cc2n[nH]c(=O)c3ccccc23)cc1 | – | 6.99% (inactive)
COc1cc(OC)c(OC)cc1CCC(C)NCCC(c1ccccc1)c1ccccc1 (centres undefined) | 13.5 µM (active) | –
Cn1c(=O)cc2c3c(c(N4CCCCC4)ccc31)C(=O)c1ccccc1-2 | 3.79 µM (active) | –
O=C(COC(=O)c1cc(=O)[nH]c2ccccc12)Nc1cccc(S(=O)(=O)N2CCOCC2)c1 | – | -20.2% (inactive)
O=C(NC1CCCC1)c1cc(=O)[nH]c2ccccc12 | – | 20.1% (inactive)
